In PubChem BioAssay (NCATS):
Records with an inconclusive call do not appear. Active and inactive are the calls of the source. The call rests on the fitted dose curve; in most records, active means well fitted inhibition curve with a large enough effect; inconclusive means small, poorly fitted or top-dose-only effect; inactive means no such curve, though single readings can be large or run the other way.

Each compound was assayed against Tyrosine-protein kinase Yes (Homo sapiens) (UniProt P07947) (assay: qHTS for small molecule inhibitors of Yes1 kinase: Primary Screen (AID 686947; further: nearly all actives have a fitted effect of over 60% in size;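 on activity change, negative = inhibition: plate controls were DMSO with enzyme for no effect and no-enzyme DMSO wells for full effect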)). Settings: Yes1 kinase biochemical qHTS inhibition; series mostly up to 76.9 µM; activity change, negative = inhibition: at the top concentration.
Chain of Tyrosine-protein kinase Yes (Homo sapiens) (P07947 whole entry, looked up): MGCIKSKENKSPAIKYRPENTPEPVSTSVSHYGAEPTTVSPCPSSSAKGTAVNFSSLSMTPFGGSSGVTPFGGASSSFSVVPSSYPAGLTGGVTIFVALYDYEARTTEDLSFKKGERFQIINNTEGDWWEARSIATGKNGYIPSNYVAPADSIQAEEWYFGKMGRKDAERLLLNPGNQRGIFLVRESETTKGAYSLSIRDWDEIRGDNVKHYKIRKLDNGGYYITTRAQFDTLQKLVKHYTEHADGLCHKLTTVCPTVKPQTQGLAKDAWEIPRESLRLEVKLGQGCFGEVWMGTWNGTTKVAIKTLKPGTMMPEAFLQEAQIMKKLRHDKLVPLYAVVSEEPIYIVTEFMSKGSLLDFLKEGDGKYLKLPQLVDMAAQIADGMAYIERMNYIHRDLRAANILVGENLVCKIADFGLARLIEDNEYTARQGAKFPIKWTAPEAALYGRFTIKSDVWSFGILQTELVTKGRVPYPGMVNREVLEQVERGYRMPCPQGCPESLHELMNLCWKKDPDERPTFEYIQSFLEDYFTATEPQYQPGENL
How it was run: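 Yes1 (4 nM) preincubated 20 min with compound, then 60 min room-temperature reaction with 0.1 mM ATP and 0.3 mg/mL poly(E4Y) in pH 7.5 Tris, 10 mM MgCl2. ADP measured by ADP-Glo luminescence, normalised to enzyme/no-enzyme controls.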
Potency means the concentration at half of the fitted maximal effect.

Row | Compound | Potency | activity change, negative = inhibition
1 | COc1ccc(CCN(C)CCCC(C#N)(c2ccc(OC)c(OC)c2)C(C)C)cc1OC (stereo unspecified) | inactive | 
2 | CN(C)C(=N)N=C(N)N |  | 12.3% (inactive)
3 | CC1(CN2CCC(n3c(=O)[nH]c4ccccc43)CC2)OCc2ccccc2-n2cccc21 (stereo unspecified) |  | -4.5% (inactive)
4 | Cn1ccc2cc3c(cc21)CCN3C(=O)Nc1cccnc1 |  | 27.5% (inactive)
5 | O=C1c2c(O)ccc(O)c2C(=O)c2c(NCCNCCO)ccc(NCCNCCO)c21 | 34.5 µM (active) | 
6 | Cc1ccc(-c2cc(C(F)(F)F)nn2-c2ccc(S(N)(=O)=O)cc2)cc1 |  | 10.5% [at 154 µM] (inactive)
